We go through 43 compounds from PubChem BioAssay AID1476 (National Center for Advancing Translational Sciences (NCATS), 2009).

Several values for one entry are separate records, joined by “and”; a condition that tells them apart may be missing. Equal values may be shown once. Out of some 200,000 compounds screened, about 4,500 (2.2%) were called active. Inconclusive results (about 12%) are left out. Only a selection was taken, and actives are over-represented in it overall. More than one record can exist for a structure, and the calls need not agree. A number with no mark means an inactive call. The call rests on the fitted dose curve; in most records, active means well fitted inhibition curve with a large enough effect; inconclusive means small, poorly fitted or top-dose-only effect, or effect the other way; inactive means flat fitted curve, though single readings scatter.
Potency means the concentration at half of the fitted maximal effect.

In the experiment the target is Cruzipain (Trypanosoma cruzi) (UniProt P25779). The experiment can be described thus: qHTS Assay for Promiscuous and Specific Inhibitors of Cruzain (without detergent). Further: nearly all actives have a fitted effect of over 40% in size. The following applies: purified cruzain, Z-FR-AMC fluorescence, no detergent. How it is done: Cruzain is a cysteine protease from the tropical parasite Trypanosoma cruzi. Dual qHTS experiment was performed against the NCGC compound collection in order to 1) identify novel inhibitors of the enzyme and 2) profile the compound collection for promiscuous inhibitors operating via colloidal aggregation (by performing detergent-free and detergent-containing comparison screens). Cruzain was assayed by the use of fluorogenic coumarin-based substrate Z-FR-AMC: proteolytic cleavage releases AMC, whose fluorescence is measured at 360 nm excitation and 450 nm emission. Purified cruzain was supplied by the labs of Prof. James McKerrow and Brian Shoichet, UC San Francisco.
Cruzipain (Trypanosoma cruzi), sequence (P25779 123-467 limits assumed): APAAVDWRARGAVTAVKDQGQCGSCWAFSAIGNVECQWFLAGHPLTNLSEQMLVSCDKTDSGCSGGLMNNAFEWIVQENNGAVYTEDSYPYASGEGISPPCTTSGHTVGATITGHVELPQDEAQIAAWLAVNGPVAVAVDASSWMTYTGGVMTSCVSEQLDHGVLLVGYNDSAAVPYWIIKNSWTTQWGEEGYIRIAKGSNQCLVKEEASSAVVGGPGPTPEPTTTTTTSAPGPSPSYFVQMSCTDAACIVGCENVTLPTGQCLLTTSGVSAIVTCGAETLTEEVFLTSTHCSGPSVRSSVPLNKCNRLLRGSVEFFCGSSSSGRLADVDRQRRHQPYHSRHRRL
This assay had 0.00005% Triton X-100 concentration. See also releated assay "qHTS Assay for Promiscuous and Specific Inhibitors of Cruzain (with detergent)" with 0.01% Triton X-100.
See following references for additional details:
Assay Provider: Shoichet, Brian; University of California, San Fancisco
Screening Center PI: Austin, C.P.
Screening Center: NIH Chemical Genomics Center [NCGC]
Buffer: 100 mM Sodium Acetate, pH 5.5, 5 mM DTT, Triton X-100 concentration: 0.01%.
Buffer in columns 3 and 4 as negative control (no enzyme).
Substrate solution: 2 uM final concentration of Z-FR-AMC (catalog number I-1160, Bachem) dispensed throughout the plate.
Enzyme: 1.5 nM Cruzain final concentration in columns 1, 2, 5-48. Column 1 is neutral (100% activity). Column 2 contained titration of covalent inhibitor K11777, starting concentration 1 mM, then 1:2 dilution in duplicate).
Three uL of enzyme or buffer were dispensed to 1536-well Greiner black solid bottom plates. Compounds and controls (23 nL) were transferred via Kalypsys PinTool. The plates were incubated for 15 min at room temperature, and then 1 uL of substrate solution was added to start the reaction. The plates were immediately transferred to and read 4 times every 30 seconds for 2 min on ViewLux High-throughput CCD imager (Perkin-Elmer) using 360 nm excitation and 450 nm emission fluorescence protocol. The fluorescence intensity difference between the third and the first time points (time lapse of 60 seconds) was used to compute reaction progress.
As to `CCc1cccc(C)c1NS(=O)(=O)c1c(C)nc2sccn2c1=O`, the max response, negative = inhibition is 1.11%.

Turning to `COc1ccc(CNC(=O)c2cc3c(s2)-c2ccccc2OC3)cc1`, the max response, negative = inhibition is 16.2%.

For the compound `Cn1cc(/C=C/c2nc3ccccc3c(=O)n2-c2cccc([N+](=O)[O-])c2)c2ccccc21`, the Potency was 10 µM (active).

Take `Cc1ccc(OCC(=O)OCc2cc(=O)n3nc(C4CC4)sc3n2)cc1`: the max response, negative = inhibition was -8.05%.

Take `COc1cccc(C(=O)Nc2ccc(N3CCCC3)cc2)c1`: the max response, negative = inhibition was -20.3%.

Take `CCCCCN1CC(O)=C(c2ccccc2)C1=N`: the max response, negative = inhibition was -0.607%.

`O=C(NCc1ccc(Cl)cc1)c1ccc2c(c1)nnn2C1CCCC1`: the max response, negative = inhibition is -10.2%.

In the case of `COc1cccc(CNc2nccn(-c3ccc(OC)c(OC)c3)c2=O)c1`, the max response, negative = inhibition is 4.88%.

On to `C=CCNc1nnc(C)c2ccccc12`, for which the max response, negative = inhibition was -10.1%.

For `O=C(CCn1c(=S)[nH]c2ccccc2c1=O)NCCCN1CCCC1=O`, the max response, negative = inhibition is 7.76%.

For the compound `O=C(NNc1c2ccccc2nc2ccccc12)c1cc2ccccc2cc1O`, the Potency was 7.94 µM (active).

On to `O=[N+]([O-])c1ccc(N2CCN(S(=O)(=O)c3ccccc3)CC2)cc1N1CCc2ccccc2C1`, for which the Potency is 7.94 µM (active).

`COc1cccc(CNCCSc2nnnn2C)c1OCc1ccccc1Cl`: the max response, negative = inhibition is 2.75%.

For `Cc1ccc(-c2c3c(=O)n(C)c(=O)n(C)c3cn2-c2ccccc2O)cc1`, the max response, negative = inhibition is 12.7%.

For `COc1ccc(C)cc1Nc1nc2ccccc2c2nnc(C)n12`, the max response, negative = inhibition was -0.388%.

Turning to `N#C/C(=C(/O)Cc1cccc2ccccc12)c1nc2ccccc2s1`, the Potency is 12.6 µM (active).

Consider `COc1cccc(NC(=O)c2ccc(Cn3cc([N+](=O)[O-])cn3)o2)c1`, for which the max response, negative = inhibition is 3.2%.

With `COc1cc2c(cc1OC)C(C(C)C)=NC(C)(C)C2`, the Potency is 20 µM (active).

`CCCCN(C)CCCNC(=O)CN1N=C(c2ccc(OC)cc2)CCC1=O`: the max response, negative = inhibition was 2.7%.

Take `Cc1ccc(NC(=S)NC(=O)/C=C/c2ccc(Cl)cc2)cc1`: the Potency was 10 µM (active).

With `O=C(NC(c1ccccc1)c1ccccc1)N1CCN(CCO)CC1`, the max response, negative = inhibition was -2.87%.

In the case of `O=C(Cn1ncc2c3ccccc3n(Cc3ccccc3)c2c1=O)NCc1ccccn1`, the max response, negative = inhibition was 20.3%.

Take `O=C(Cn1c(=O)n(Cc2ccccc2)c(=O)c2sc3ccccc3c21)Nc1ccccc1F`: the max response, negative = inhibition is 9.77%.

With `COc1ccc(-n2c(SCC(=O)Nc3ccc(Cl)c(C)c3)nc3n[nH]c(C)c3c2=N)cc1`, the max response, negative = inhibition was -5.01%.

With `CCOc1ccc(CNC(=O)CCC(=O)N2CCSc3ccccc32)cc1`, the max response, negative = inhibition was 1.55%.

On to `O=C(O)c1ccc(NC(=O)c2cccs2)cc1`, for which the max response, negative = inhibition was -2.86%.

`CCOc1ccc(NC(=O)CSc2ncnc3c2sc2ccccc23)cc1`: the Potency was 25.1 µM (active) and the max response, negative = inhibition is -8.47%.

`COc1ccc(OC)c2sc(N3CCN(C(=O)C4COc5ccccc5O4)CC3)nc12` (centres undefined): the max response, negative = inhibition is -0.959%.

Turning to `Cc1nnc(SCC(=O)N/N=C/c2cn(-c3ccccc3)nc2-c2ccc(F)cc2)n1-c1ccccc1`, the max response, negative = inhibition was -3.1%.

`c1ccc(CSc2nnc(-c3ccco3)c(-c3ccco3)n2)cc1`: the Potency is 15.8 µM (active).

Regarding `O=C(NCC12CC3CC(CC(C3)C1)C2)c1cc2nc(-c3ccccc3)cc(C(F)(F)F)n2n1`, the max response, negative = inhibition is -1.29%.

Regarding `Cc1[nH]nc(-c2ccc(OCc3cnn(-c4ccccc4)c3)cc2O)c1Oc1ccc(Cl)cc1`, the Potency is 10 µM (active).

With `O=C(Cn1cnc2c(nnn2Cc2ccc(F)cc2)c1=O)NCc1ccc2c(c1)OCO2`, the max response, negative = inhibition is -6.08%.

Turning to `Cc1cccc(NC(=O)COc2ccccc2C)n1`, the max response, negative = inhibition was 10.4%.

Take `O=C(/C=C/c1ccccc1)c1ccccc1O`: the max response, negative = inhibition is 9.27% and -2.28%.

As to `Cc1ccccc1-c1nc(SCC(=O)N(C)c2ccccc2)c2c(=O)n(C)c(=O)n(C)c2n1`, the max response, negative = inhibition is 8.08%.

On to `O=C(CCn1c(=O)c2sccc2n(Cc2ccc(F)cc2)c1=O)NCc1ccc2c(c1)OCO2`, for which the max response, negative = inhibition is 2.68%.

Take `COc1cc(C(CC(=O)NCCC(C)C)N2Cc3ccccc3C2=O)cc(OC)c1OC` (centres undefined): the max response, negative = inhibition is 2.58%.

As for `Cc1cc(C)c(NC(=O)Cn2c(SCC(=O)NCc3ccccc3)nc3ccccc32)c(C)c1`, the max response, negative = inhibition is 7.19%.

Take `O=C(Nc1nc2ccccc2s1)c1ccc2c(c1)OCO2`: the max response, negative = inhibition is -5.87%.

`O=c1cc(Cn2nnc(-c3ccc(Cl)cc3)n2)nc2sccn12`: the max response, negative = inhibition was 0.777%.

Consider `CCN(c1ncnc2c1cnn2-c1ccc(C)cc1)C1CCCCC1`, for which the max response, negative = inhibition was 2.47%.

With `COc1ccc(C)cc1NC(=O)C(OC(=O)c1cccc(S(=O)(=O)N(C)c2ccccc2)c1)c1ccccc1` (centres undefined), the Potency is 7.94 µM (active).
